# According to paper PMC8384837, “Expanding the binding specificity for RNA recognition by a PUF domain”:
# Legend:
# Experiment in all cases: yeast three-hybrid, YBZ-1, SC-Leu-His + 0.5 mM 3-AT, 4 days
# Settings in all cases: tags: N-Gal4 AD-HA kept; label: inside an RPR1-promoter hybrid RNA with tandem MS2 sites; ssRNA
# PUM1 PUF domain R5-QRL = PUM1 PUF domain R5-QRL (Homo sapiens, UniProt Q14671 828-1176, C1007Q;Q1011L)
# How it was run: (§1)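 Sequencing with Illumina followed PCR amplification of the repeat regions from transformants grown four days on SC-Leu (input) or SC-Leu-His + 0.5 mM 3-AT (selection). The transformants were strain YBZ-1 with a LexA–MS2 coat fusion and a HIS3 reporter, carrying Pumilio-1 PUF domain libraries and matching RNA elements. The interaction score is the log change in variant frequency from input to selection, computed in log2 with a pseudocount of 1 for absent variants.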
# PUM1 PUF domain R4-NNG = PUM1 PUF domain R4-NNG (Homo sapiens, UniProt Q14671 828-1176, H972N;Q975G)
# Chain of PUM1 PUF domain R4-NNG (Q14671 828-1176 H972N/Q975G): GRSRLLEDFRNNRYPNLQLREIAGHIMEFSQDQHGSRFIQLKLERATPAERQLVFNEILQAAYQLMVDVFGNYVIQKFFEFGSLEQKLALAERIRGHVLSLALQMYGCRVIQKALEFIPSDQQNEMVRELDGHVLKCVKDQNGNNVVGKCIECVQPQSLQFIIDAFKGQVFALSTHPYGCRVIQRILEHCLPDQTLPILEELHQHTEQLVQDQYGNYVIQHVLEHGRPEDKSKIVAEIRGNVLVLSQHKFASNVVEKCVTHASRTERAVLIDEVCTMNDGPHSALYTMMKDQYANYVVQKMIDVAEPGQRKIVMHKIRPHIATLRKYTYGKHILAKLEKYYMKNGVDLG
# How it was run: as §1
# PUM1 PUF domain R4-EWG = PUM1 PUF domain R4-EWG (Homo sapiens, UniProt Q14671 828-1176, N971E;H972W;Q975G)
# How it was run: as §1
# PUM1 PUF domain R1-HLR = PUM1 PUF domain R1-HLR (Homo sapiens, UniProt Q14671 828-1176, S863H;R864L;Q867R)
# How it was run: as §1
# PUM1 PUF domain R4-PFT = PUM1 PUF domain R4-PFT (Homo sapiens, UniProt Q14671 828-1176, N971P;H972F;Q975T)
# Chain of PUM1 PUF domain R4-PFT (Q14671 828-1176 N971P/H972F/Q975T): as the sequence (Q14671 828-1176 H972N/Q975G) above, with N144P, N145F, G148T counted along it
# How it was run: as §1
# PUM1 PUF domain R5-LYA = PUM1 PUF domain R5-LYA (Homo sapiens, UniProt Q14671 828-1176, C1007L;R1008Y;Q1011A)
# Chain of PUM1 PUF domain R5-LYA (Q14671 828-1176 C1007L/R1008Y/Q1011A): as the sequence (Q14671 828-1176 H972N/Q975G) above, with N145H, G148Q, C180L, R181Y, Q184A counted along it
# How it was run: as §1
# PUM1 PUF domain R8-RWQ = PUM1 PUF domain R8-RWQ (Homo sapiens, UniProt Q14671 828-1176, N1122R;Y1123W)
# How it was run: as §1
# PUM1 PUF domain R5-SRL = PUM1 PUF domain R5-SRL (Homo sapiens, UniProt Q14671 828-1176, C1007S;Q1011L)
# How it was run: as §1
# PUM1 PUF domain R3-VCE = PUM1 PUF domain R3-VCE (Homo sapiens, UniProt Q14671 828-1176, C935V;R936C;Q939E)
# How it was run: as §1
# PUM1 PUF domain R6-LWR = biological target: T1, PUM1 PUF domain R6-LWR (Homo sapiens, UniProt Q14671 828-1176, N1043L;Y1044W;Q1047R)
# T1 sequence: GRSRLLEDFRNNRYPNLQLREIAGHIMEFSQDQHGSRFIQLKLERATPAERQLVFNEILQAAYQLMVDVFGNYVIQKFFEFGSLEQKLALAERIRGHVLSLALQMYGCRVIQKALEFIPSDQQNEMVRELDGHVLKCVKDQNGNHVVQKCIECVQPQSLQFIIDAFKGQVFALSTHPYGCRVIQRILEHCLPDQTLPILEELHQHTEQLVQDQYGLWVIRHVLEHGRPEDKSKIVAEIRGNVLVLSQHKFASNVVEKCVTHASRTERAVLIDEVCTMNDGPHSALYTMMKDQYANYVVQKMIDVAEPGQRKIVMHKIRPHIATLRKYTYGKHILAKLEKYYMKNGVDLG
# How it was run: as §1
# PUM1 PUF domain R8-SWK = PUM1 PUF domain R8-SWK (Homo sapiens, UniProt Q14671 828-1176, N1122S;Y1123W;Q1126K)
# How it was run: as §1
# PUM1 PUF domain R8-IYV = PUM1 PUF domain R8-IYV (Homo sapiens, UniProt Q14671 828-1176, N1122I;Q1126V)
# How it was run: as §1
# PUM1 PUF domain R8-MYR = PUM1 PUF domain R8-MYR (Homo sapiens, UniProt Q14671 828-1176, N1122M;Q1126R)
# How it was run: as §1
# PUM1 PUF domain R3-GWF = PUM1 PUF domain R3-GWF (Homo sapiens, UniProt Q14671 828-1176, C935G;R936W;Q939F)
# How it was run: as §1
# PUM1 PUF domain R4-DYI = PUM1 PUF domain R4-DYI (Homo sapiens, UniProt Q14671 828-1176, N971D;H972Y;Q975I)
# Chain of PUM1 PUF domain R4-DYI (Q14671 828-1176 N971D/H972Y/Q975I): as the sequence (Q14671 828-1176 H972N/Q975G) above, with N144D, N145Y, G148I counted along it
# How it was run: as §1
# PUM1 PUF domain R4-YHA = PUM1 PUF domain R4-YHA (Homo sapiens, UniProt Q14671 828-1176, N971Y;Q975A)
# Chain of PUM1 PUF domain R4-YHA (Q14671 828-1176 N971Y/Q975A): as the sequence (Q14671 828-1176 H972N/Q975G) above, with N144Y, N145H, G148A counted along it
# How it was run: as §1
# PUM1 PUF domain R3-QRA = PUM1 PUF domain R3-QRA (Homo sapiens, UniProt Q14671 828-1176, C935Q;Q939A)
# Chain of PUM1 PUF domain R3-QRA (Q14671 828-1176 C935Q/Q939A): as the sequence (Q14671 828-1176 H972N/Q975G) above, with C108Q, Q112A, N145H, G148Q counted along it
# How it was run: as §1
# PUM1 PUF domain R3-QRV = PUM1 PUF domain R3-QRV (Homo sapiens, UniProt Q14671 828-1176, C935Q;Q939V)
# Chain of PUM1 PUF domain R3-QRV (Q14671 828-1176 C935Q/Q939V): as the sequence (Q14671 828-1176 H972N/Q975G) above, with C108Q, Q112V, N145H, G148Q counted along it
# How it was run: as §1
# PUM1 PUF domain R7-QPR = PUM1 PUF domain R7-QPR (Homo sapiens, UniProt Q14671 828-1176, S1079Q;N1080P;E1083R)
# Chain of PUM1 PUF domain R7-QPR (Q14671 828-1176 S1079Q/N1080P/E1083R): as the sequence (Q14671 828-1176 H972N/Q975G) above, with N145H, G148Q, S252Q, N253P, E256R counted along it
# How it was run: as §1
# Chain of PUM1 PUF domain R5-QRL (Q14671 828-1176 C1007Q/Q1011L): as the sequence (Q14671 828-1176 H972N/Q975G) above, with N145H, G148Q, C180Q, Q184L counted along it
sequence,measurement,setting,value
GGCUAGAACUAGUGGAUCCCCCGGCGCCCGGCGGCUCGAGCCCGGGUAAGUGUGAAUAGUCUGCAUGCCGCCGGGCGCCAUGCCUGCAGGUCGACUCUAGAAAACAUG,binding signal,PUM1 PUF domain R5-QRL,3.22 log2 enrichment (interaction score)
GGCUAGAACUAGUGGAUCCCCCGGCGCCCGGCGGCUCGAGCCCGGGUAAGUGUACAUAGUCUGCAUGCCGCCGGGCGCCAUGCCUGCAGGUCGACUCUAGAAAACAUG,binding signal,PUM1 PUF domain R4-NNG,1.82 log2 enrichment (interaction score)
same,binding signal,PUM1 PUF domain R4-EWG,1.12 log2 enrichment (interaction score)
GGCUAGAACUAGUGGAUCCCCCGGCGCCCGGCGGCUCGAGCCCGGGUAAGUGUAAAUCGUCUGCAUGCCGCCGGGCGCCAUGCCUGCAGGUCGACUCUAGAAAACAUG,binding signal,PUM1 PUF domain R1-HLR,3.24 log2 enrichment (interaction score)
GGCUAGAACUAGUGGAUCCCCCGGCGCCCGGCGGCUCGAGCCCGGGUAAGUGUAAAUAGUCUGCAUGCCGCCGGGCGCCAUGCCUGCAGGUCGACUCUAGAAAACAUG,binding signal,PUM1 PUF domain R4-PFT,5.31 log2 enrichment (interaction score)
same,binding signal,PUM1 PUF domain R5-LYA,3.54 log2 enrichment (interaction score)
same,binding signal,PUM1 PUF domain R5-QRL,3.37 log2 enrichment (interaction score)
same,binding signal,PUM1 PUF domain R8-RWQ,6.33 log2 enrichment (interaction score)
same,binding signal,PUM1 PUF domain R5-SRL,3.16 log2 enrichment (interaction score)
same,binding signal,PUM1 PUF domain R3-VCE,2.11 log2 enrichment (interaction score)
same,binding signal,PUM1 PUF domain R4-EWG,3.6 log2 enrichment (interaction score)
same,binding signal,PUM1 PUF domain R6-LWR,5.05 log2 enrichment (interaction score)
same,binding signal,PUM1 PUF domain R8-SWK,5.34 log2 enrichment (interaction score)
same,binding signal,PUM1 PUF domain R8-IYV,2.36 log2 enrichment (interaction score)
same,binding signal,PUM1 PUF domain R8-MYR,4.65 log2 enrichment (interaction score)
same,binding signal,PUM1 PUF domain R3-GWF,5.35 log2 enrichment (interaction score)
GGCUAGAACUAGUGGAUCCCCCGGCGCCCGGCGGCUCGAGCCCGGGUAAGUGUAUAUAGUCUGCAUGCCGCCGGGCGCCAUGCCUGCAGGUCGACUCUAGAAAACAUG,binding signal,PUM1 PUF domain R4-DYI,6.31 log2 enrichment (interaction score)
same,binding signal,PUM1 PUF domain R4-NNG,4.95 log2 enrichment (interaction score)
same,binding signal,PUM1 PUF domain R4-YHA,3.12 log2 enrichment (interaction score)
GGCUAGAACUAGUGGAUCCCCCGGCGCCCGGCGGCUCGAGCCCGGGUAAGUGUAAUUAGUCUGCAUGCCGCCGGGCGCCAUGCCUGCAGGUCGACUCUAGAAAACAUG,binding signal,PUM1 PUF domain R3-QRA,2.85 log2 enrichment (interaction score)
same,binding signal,PUM1 PUF domain R3-QRV,2.73 log2 enrichment (interaction score)
GGCUAGAACUAGUGGAUCCCCCGGCGCCCGGCGGCUCGAGCCCGGGUAAGUUUAAAUAGUCUGCAUGCCGCCGGGCGCCAUGCCUGCAGGUCGACUCUAGAAAACAUG,binding signal,PUM1 PUF domain R7-QPR,5.06 log2 enrichment (interaction score)
